The text below walks through data of PubChem BioAssay (EPA / NIEHS).

Structures are written as SMILES. Active and inactive are the calls of the source. The calls were made as follows: active = hit-call score of the fitted dose curve at least 0.9, where 1 is the maximum; inactive = score below 0.9.

Read-out in assay [1]: Interleukin-8 (IL8), CXCL8 (gene 3576)
The assay can be described thus: BSK_CASM3C_IL8: BioMAP Diversity Plus: CASM3C Assay for Interleukin-8 (IL8) Biomarker Activity (AID 2283042).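 Also: IL-8 protein level quantified by ELISA.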 To be noted: primary human coronary artery smooth muscle cells; actives raise or lower the signal.

Read-out in assay [2]: Human Leukocyte Antigen - DR isotype (HLADR), HLA-DRA (gene 3122)
Description: BSK_CASM3C_HLADR: BioMAP Diversity Plus: CASM3C Assay for Human Leukocyte Antigen - DR isotype (HLADR) Biomarker Activity (AID 2283043).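 Also: cell-surface HLA-DR protein level quantified by ELISA.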 To be noted: primary human coronary artery smooth muscle cells; actives raise or lower the signal.

Read-out in assay [3]: Macrophage colony-stimulating factor (MCSF), CSF1 (gene 1435)
Description: BSK_CASM3C_MCSF: BioMAP Diversity Plus: CASM3C Assay for Macrophage colony-stimulating factor (MCSF) Biomarker Activity (AID 2283044).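 Also: M-CSF protein amount quantified by ELISA after 24 h exposure.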 Conditions: primary human coronary artery smooth muscle cells; actives raise or lower the signal.

Read-out in assay [4]: Low-density lipoprotein receptor (LDLR), LDLR (gene 3949)
The assay can be described thus: BSK_CASM3C_LDLR: BioMAP Diversity Plus: CASM3C Assay for Low-density lipoprotein receptor (LDLR) Biomarker Activity (AID 2283045).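 Also: LDLR protein level on the cell surface quantified by ELISA.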 Conditions: primary human coronary artery smooth muscle cells; actives raise or lower the signal.

Read-out in assay [5]: Monocyte Chemoattractant Protein-1 (MCP1), CCL2 (gene 6347)
Description: BSK_CASM3C_MCP1: BioMAP Diversity Plus: CASM3C Assay for Monocyte Chemoattractant Protein-1 (MCP1) Biomarker Activity (AID 2283046).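 Also: MCP-1 level quantified by ELISA 24 h after dosing.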 To be noted: primary human coronary artery smooth muscle cells; actives raise or lower the signal.

Assay [6] in a line: BSK_CASM3C_Proliferation: Cell Proliferation Assessment in the BioMAP Diversity Plus: CASM3C Assay (AID 2283047).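 Also: sulforhodamine B total protein stain as relative cell number at 560 nm; sub-confluent cells exposed 48 h before staining; fitted both ways against DMSO so gain or loss of cell number.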 To be noted: primary human coronary artery smooth muscle cells.
Read-out in assay [7]: Monokine induced gamma interferon (MIG), CXCL9 (gene 4283)
The assay can be described thus: BSK_CASM3C_MIG: BioMAP Diversity Plus: CASM3C Assay for Monokine induced gamma interferon (MIG) Biomarker Activity (AID 2283048).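 Also: MIG protein level measured by ELISA.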 Conditions: primary human coronary artery smooth muscle cells; actives raise or lower the signal.

Read-out in assay [8]: serum amyloid A (SAA), SAA1 (gene 6288)
Description: BSK_CASM3C_SAA: BioMAP Diversity Plus: CASM3C Assay for serum amyloid A (SAA) Biomarker Activity (AID 2283049).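 Also: SAA protein level quantified by ELISA.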 Conditions: primary human coronary artery smooth muscle cells; actives raise or lower the signal.

Assay [9] is described as follows: BSK_CASM3C_SRB: Viability Assessment in the BioMAP Diversity Plus: CASM3C Assay (AID 2283050).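 Also: total protein by SRB staining as cytotoxicity measure in parallel cultures; cells exposed to compound for 24 h.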 To be noted: primary human coronary artery smooth muscle cells.
Read-out in assay [10]: Thrombomodulin, THBD (gene 7056)
Description: BSK_CASM3C_Thrombomodulin: BioMAP Diversity Plus: CASM3C Assay for Thrombomodulin Biomarker Activity (AID 2283051).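 Also: thrombomodulin protein level measured by ELISA 24 h after dosing.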 To be noted: primary human coronary artery smooth muscle cells; actives raise or lower the signal.

Read-out in assay [11]: Tissue Factor, F3 (gene 2152)
The assay can be described thus: BSK_CASM3C_TissueFactor: BioMAP Diversity Plus: CASM3C Assay for Tissue Factor Biomarker Activity (AID 2283052).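 Also: cell surface tissue factor protein level read by ELISA.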 Conditions: primary human coronary artery smooth muscle cells; actives raise or lower the signal.

Read-out in assay [12]: Interferon-gamma inducible Protein 10 (IP10), CXCL10 (gene 3627)
The assay can be described thus: BSK_hDFCGF_IP10: BioMAP Diversity Plus: hDFCGF Assay for Interferon-gamma inducible Protein 10 (IP10) Biomarker Activity (AID 2283053). Conditions: primary human foreskin fibroblasts; actives raise or lower the signal. The method, boiled down: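 ELISA read-out of IP-10 (CXCL10) from primary human skin fibroblasts, 24 h after compound addition. Gain or loss of signal versus DMSO baseline, bidirectional curve fitting.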

Read-out in assay [13]: Urokinase-type plasminogen activator receptor (uPAR), PLAUR (gene 5329)
The assay can be described thus: BSK_CASM3C_uPAR: BioMAP Diversity Plus: CASM3C Assay for Urokinase-type plasminogen activator receptor (uPAR) Biomarker Activity (AID 2283054).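 Also: cell-surface uPAR protein level quantified by ELISA.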 To be noted: primary human coronary artery smooth muscle cells; actives raise or lower the signal.

Read-out in assay [14]: Vascular cell adhesion molecule 1 (VCAM1), VCAM1 (gene 7412)
Description: BSK_CASM3C_VCAM1: BioMAP Diversity Plus: CASM3C Assay for Vascular cell adhesion molecule 1 (VCAM1) Biomarker Activity (AID 2283055).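 Also: VCAM-1 protein level quantified by ELISA on the cells.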 Conditions: primary human coronary artery smooth muscle cells; actives raise or lower the signal.

Read-out in assay [15]: Collagen III, COL3A1 (gene 1281)
Description: BSK_hDFCGF_CollagenIII: BioMAP Diversity Plus: hDFCGF Assay for Collagen III Biomarker Activity (AID 2283056). To be noted: primary human foreskin fibroblasts; actives raise or lower the signal. The method, boiled down: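 Human foreskin primary fibroblasts were exposed to test chemicals for 24 h, after which collagen III was quantified by ELISA. Activity was fitted bidirectionally against DMSO as negative control and baseline.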

Read-out in assay [16]: Epidermal growth factor receptor (EGFR), EGFR (gene 1956)
Description: BSK_hDFCGF_EGFR: BioMAP Diversity Plus: hDFCGF Assay for Epidermal growth factor receptor (EGFR) Biomarker Activity (AID 2283057). Conditions: primary human foreskin fibroblasts; actives raise or lower the signal. The method, boiled down:
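ELISA readout of EGFR on human dermal fibroblasts (primary foreskin cells), 24 h post-dosing; bidirectional curve fit vs DMSO baseline, gain or loss of signal scored.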

Read-out in assay [17]: Interleukin-8 (IL8), CXCL8 (gene 3576)
The assay can be described thus: BSK_hDFCGF_IL8: BioMAP Diversity Plus: hDFCGF Assay for Interleukin-8 (IL8) Biomarker Activity (AID 2283058). To be noted: primary human foreskin fibroblasts; actives raise or lower the signal. The method, boiled down:
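hDFCGF human dermal fibroblasts; 24 h chemical exposure; IL-8 by ELISA; bidirectional curve fit vs DMSO baseline; gain or loss of signal scored.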

Assay [18] in a line: BSK_hDFCGF_Proliferation: Cell Proliferation Assessment in the BioMAP Diversity Plus: hDFCGF Assay (AID 2283059).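 Also: curves fitted for both rise and fall of signal versus DMSO baseline.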 Conditions: primary human foreskin fibroblasts. The method, boiled down:
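Steps: dose primary human dermal fibroblasts (foreskin); […] fix in 10% TCA; stain with 0.1% SRB; read 560 nm; fit gain or loss of signal against DMSO.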

Read-out in assay [19]: Macrophage colony-stimulating factor (MCSF), CSF1 (gene 1435)
The assay can be described thus: BSK_hDFCGF_MCSF: BioMAP Diversity Plus: hDFCGF Assay for Macrophage colony-stimulating factor (MCSF) Biomarker Activity (AID 2283060). Conditions: primary human foreskin fibroblasts; actives raise or lower the signal. In a few lines: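 Human foreskin primary fibroblasts were treated with test chemical for 24 h, and M-CSF was then measured by ELISA. Data were fitted bidirectionally against DMSO as the negative control and activity baseline.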

Assay [20] is described as follows: BSK_hDFCGF_SRB: Viability Assessment in the BioMAP Diversity Plus: hDFCGF Assay (AID 2283061).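 Also: cells exposed to compound for 24 h before the read.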 To be noted: primary human foreskin fibroblasts. In a few lines: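 Human foreskin primary fibroblasts were treated with compound and assessed 24 h after dosing. Total protein was measured by sulforhodamine B staining (0.1% SRB after 10% TCA fixation, 560 nm read) as a cytotoxicity marker, with bidirectional fitting against DMSO baseline.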

In general, AC50 refers to the concentration at which the activity in the assay is half-maximal. Take `CCCOC(=O)c1cc(O)c(O)c(O)c1`: the outcome in assay [1], in assay [2], in assay [3], in assay [4], in assay [5] and in assay [7] was inactive. The outcome in [8], in [9], in assay [10], in assay [11], in [13] and in assay [14] was inactive. The result in [15], in assay [16], in assay [17], in assay [19] and in [20] was inactive. Moreover, the values for the AC50 in assay [6], in [12] and in assay [18] were 6.82 µM (active), 20 µM (active) and 8.01 µM (active), respectively.
`CCCCCCCCCCCC[N+](C)(C)C`: the half-maximal activity concentration (AC50) in assay [1] is 29.1 µM (active); in assay [2], 14 µM (active); in assay [3], 16.2 µM (active); in assay [4], 21.2 µM (active); in assay [5] it was 27.1 µM (active); in assay [6] it was 12.9 µM (active). Further, the half-maximal activity concentration (AC50) in assay [7] was 33.3 µM (active); in assay [8] it was 26 µM (active); in assay [9], 27.6 µM (active); in assay [11], 4.09 µM (active); in assay [12], 22.2 µM (active); in [13], 19.9 µM (active). Besides, the AC50 is 32.9 µM (active) in assay [14]; 2.57 µM (active) in [15]; 29.9 µM (active) in assay [17]; 8.97 µM (active) in assay [18]; 11.9 µM (active) in assay [19]; 18.4 µM (active) in assay [20]. Besides, the result in [10] and in assay [16] was inactive.
As for `O=CCCCC=O`, the outcome in assay [1], in [3], in assay [4], in assay [5], in [7] and in assay [8] was inactive. Moreover, the outcome in assay [9], in assay [11], in [13] and in assay [16] was inactive. Further, the half-maximal activity concentration (AC50) is 30.2 µM (active) in assay [2]; 23.5 µM (active) in assay [6]; 31.9 µM (active) in assay [10]; 34.9 µM (active) in [12]; 22.4 µM (active) in assay [14]; 33.6 µM (active) in assay [15]. Also, the AC50 was 36.9 µM (active) in assay [17], 25.3 µM (active) in assay [18], 30.6 µM (active) in assay [19] and 33.4 µM (active) in [20].
Consider `OCCO`, for which the outcome in assay [1], in [2], in [3], in assay [4], in assay [5] and in [6] was inactive. In addition, the result in [7], in [8], in assay [9], in [10], in [11] and in assay [12] was inactive. Further, the result in [13], in assay [14], in [15], in [16], in [17] and in assay [19] was inactive. For the same molecule, in assay [20], the outcome was inactive. In addition, the AC50 in [18] was 20.1 µM (active).
Consider `O=C1O[C@H]([C@@H](O)CO)C(O)=C1O`, for which the result in [1], in assay [2], in assay [3], in [4], in assay [5] and in assay [6] was inactive. Moreover, the outcome in assay [7], in [8], in assay [9], in [10], in [11] and in [12] was inactive. The outcome in [13], in [14], in assay [15], in assay [16], in assay [17] and in assay [18] was inactive. The outcome in assay [19] and in [20] was inactive.
Regarding `CC1=CC(=O)/C(=C(/C)O)C(=O)O1`, the outcome in assay [1], in assay [2], in assay [3], in [4], in [5] and in assay [6] was inactive. Further, the outcome in assay [7], in assay [8], in assay [9], in assay [10], in [11] and in [12] was inactive. Besides, the outcome in assay [13], in [14], in assay [15], in assay [16], in assay [17] and in assay [18] was inactive. The outcome in assay [19] and in assay [20] was inactive.
